# Results published in PubChem BioAssay (EPA / NIEHS).
# Some compounds were tested as several samples or in several runs, with calls that do not always agree. The source made the active and inactive calls. The calls were made as follows: active = hit-call score of the fitted dose curve at least 0.9, where 1 is the maximum; inactive = score below 0.9.
# Assays:
# [1] = ATG_CMV_CIS: Attagene CIS-FACTORIAL HepG2 Assay for human CMV (Internal Marker) (AID 2282928); settings: HepG2 CMV promoter reporter, transcription factor profiling; actives raise or lower the signal;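 also: endpoint acts as a background internal control marker rather than a target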
# Summary of the method: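 Bidirectional fits against DMSO are applied to reporter mRNA, read by RT-PCR with capillary electrophoresis, from HepG2 cells exposed 24 h. The endpoint serves as an internal CMV background marker within the cis-factorial reporter panel.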
# [2] = ATG_DR4_LXR_CIS: Attagene CIS-FACTORIAL HepG2 Assay for human Liver X Receptor (LXR), DR4 submotif (AID 2282929); settings: HepG2 Attagene DR4 cis-reporter, mRNA transcription; actives raise or lower the signal
# Summary of the method: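 DR4 cis-reporter in HepG2, 24 h exposure. Detection: RT-PCR, 6-FAM labelling, CE fragment analysis. Endpoint fitted bidirectionally, DMSO = baseline.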
# [3] = target: Aryl hydrocarbon receptor (Homo sapiens) (UniProt P35869); experiment: ATG_Ahr_CIS: Attagene CIS-FACTORIAL HepG2 Assay for human Aryl Hydrocarbon Receptor (Ahr) (AID 2282930); settings: HepG2 AhR cis-factorial reporter transcription; actives raise or lower the signal
# Chain of Aryl hydrocarbon receptor (Homo sapiens) (P35869 whole entry, looked up): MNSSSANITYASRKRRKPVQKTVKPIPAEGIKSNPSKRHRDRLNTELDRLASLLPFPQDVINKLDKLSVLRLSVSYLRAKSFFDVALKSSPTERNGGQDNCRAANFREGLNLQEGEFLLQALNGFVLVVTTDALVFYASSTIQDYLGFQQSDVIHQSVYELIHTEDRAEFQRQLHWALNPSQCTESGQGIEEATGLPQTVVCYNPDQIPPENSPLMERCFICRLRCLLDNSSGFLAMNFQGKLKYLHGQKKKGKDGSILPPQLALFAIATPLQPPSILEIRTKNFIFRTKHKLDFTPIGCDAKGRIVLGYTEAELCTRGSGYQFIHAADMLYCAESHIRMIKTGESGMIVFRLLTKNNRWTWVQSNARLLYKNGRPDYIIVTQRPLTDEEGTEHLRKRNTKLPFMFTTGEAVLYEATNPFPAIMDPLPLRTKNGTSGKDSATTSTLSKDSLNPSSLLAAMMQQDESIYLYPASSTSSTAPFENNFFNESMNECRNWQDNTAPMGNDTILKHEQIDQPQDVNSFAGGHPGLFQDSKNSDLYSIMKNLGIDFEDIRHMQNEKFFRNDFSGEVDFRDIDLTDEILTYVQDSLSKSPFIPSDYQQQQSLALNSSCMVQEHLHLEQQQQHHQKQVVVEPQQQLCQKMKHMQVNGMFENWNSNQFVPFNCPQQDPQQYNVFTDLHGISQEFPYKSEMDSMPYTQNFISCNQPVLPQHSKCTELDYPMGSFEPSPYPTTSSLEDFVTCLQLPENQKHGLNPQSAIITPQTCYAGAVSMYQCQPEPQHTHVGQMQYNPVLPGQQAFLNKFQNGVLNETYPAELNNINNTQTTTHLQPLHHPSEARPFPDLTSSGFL
# Summary of the method: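 Read-out: reporter mRNA quantified by RT-PCR with fluorescent primer extension and capillary electrophoresis. Human HepG2 liver cells carried transfected cis-promoter reporter units and were exposed to chemical for 24 h; gain or loss fitted relative to DMSO.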
# [4] = ATG_AP_1_CIS: Attagene CIS-FACTORIAL HepG2 Assay for human Activator Protein 1 (AP-1) (AID 2282931); settings: HepG2 Attagene cis-factorial AP-1 reporter mRNA; actives raise or lower the signal
# Summary of the method: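 Cis-regulated reporter units transiently expressed in HepG2 report endogenous transcription-factor activity. Signal: reporter mRNA at 24 h, via RT-PCR and fluorescent capillary electrophoresis. Endpoint derived by bidirectional fitting, DMSO as negative control.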
# [5] = ATG_AP_2_CIS: Attagene CIS-FACTORIAL HepG2 Assay for human Activator Protein 2 (AP-2) (AID 2282932); settings: HepG2 AP-2 cis-reporter, Attagene transcription factor profiling; actives raise or lower the signal
# Summary of the method: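 Read-out: fluorescent reporter mRNA via RT-PCR and capillary electrophoresis, 24 h post-dose in transiently transfected HepG2. Endogenous factors drive cis-promoter reporters; gain or loss of signal fitted bidirectionally against DMSO.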
# [6] = ATG_BRE_CIS: Attagene CIS-FACTORIAL HepG2 Assay for human Bone Morphogenetic Protein (BMP) Response Element (BRE) (AID 2282933); settings: HepG2 BMP response element reporter, Attagene transcription factor profiling; actives raise or lower the signal
# Summary of the method: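 Transient MRTU transfection of human HepG2 liver cells; 24 h compound treatment; total RNA isolated, reverse-transcribed, PCR-amplified, 6-FAM labelled, HpaI-cut, capillary electrophoresis. DMSO = negative control/baseline, bidirectional fit.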
# [7] = target: Retinoic acid receptor alpha (Homo sapiens) (UniProt P10276); experiment: ATG_DR5_RAR_CIS: Attagene CIS-FACTORIAL HepG2 Assay for human Retinoic Acid Receptor Alpha (RARE), DR5 submotif (AID 2282934); settings: HepG2 Attagene cis-factorial RARE DR5 reporter, mRNA; actives raise or lower the signal;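 as to AC50: reporter responds to endogenous RAR alpha beta and gamma in HepG2 not RARA alone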
# Chain of Retinoic acid receptor alpha (Homo sapiens) (P10276 whole entry, looked up): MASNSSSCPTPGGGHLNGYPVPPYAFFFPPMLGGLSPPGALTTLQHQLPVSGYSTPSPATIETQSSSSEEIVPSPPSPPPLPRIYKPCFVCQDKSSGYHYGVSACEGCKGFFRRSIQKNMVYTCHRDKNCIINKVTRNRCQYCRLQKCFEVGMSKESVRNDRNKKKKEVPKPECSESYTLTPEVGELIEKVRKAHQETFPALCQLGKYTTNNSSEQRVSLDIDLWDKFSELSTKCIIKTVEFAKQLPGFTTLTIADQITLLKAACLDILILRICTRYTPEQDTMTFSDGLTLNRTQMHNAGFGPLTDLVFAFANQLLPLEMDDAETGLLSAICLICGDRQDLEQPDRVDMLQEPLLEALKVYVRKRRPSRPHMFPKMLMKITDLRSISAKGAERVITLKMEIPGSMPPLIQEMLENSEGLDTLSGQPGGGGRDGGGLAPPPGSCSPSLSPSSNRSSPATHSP
# Summary of the method: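 Read-out: DR5-driven reporter transcript measured by RT-PCR, 6-FAM primer extension, HpaI digest and capillary electrophoresis. Human HepG2 liver cells carry transiently transfected cis-element reporter constructs; dosing lasts 24 h. Gain or loss of signal fitted against DMSO baseline.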
# [8] = target: Transcription factor E2F1 (Homo sapiens) (UniProt Q01094); experiment: ATG_E2F_CIS: Attagene CIS-FACTORIAL HepG2 Assay for human E2F Transcription Factor 1 (AID 2282935); settings: HepG2 Attagene cis-reporter, E2F reporter RNA transcripts; actives raise or lower the signal
# Chain of Transcription factor E2F1 (Homo sapiens) (Q01094 whole entry, looked up): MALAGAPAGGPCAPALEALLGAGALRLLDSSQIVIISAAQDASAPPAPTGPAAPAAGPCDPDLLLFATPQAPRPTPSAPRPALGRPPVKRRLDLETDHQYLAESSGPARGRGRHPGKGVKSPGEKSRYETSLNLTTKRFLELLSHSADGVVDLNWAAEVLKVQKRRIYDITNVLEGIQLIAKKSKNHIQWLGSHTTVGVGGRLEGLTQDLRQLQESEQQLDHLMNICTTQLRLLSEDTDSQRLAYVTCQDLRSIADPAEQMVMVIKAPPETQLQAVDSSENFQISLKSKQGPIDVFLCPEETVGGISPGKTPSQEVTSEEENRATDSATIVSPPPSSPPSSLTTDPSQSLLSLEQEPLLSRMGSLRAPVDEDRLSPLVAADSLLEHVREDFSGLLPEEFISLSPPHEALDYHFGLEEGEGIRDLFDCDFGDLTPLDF
# Summary of the method: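 Transient MRTU transfection of HepG2; 24 h compound exposure; RNA → oligo(dT) RT → PCR → FAM label → HpaI cut → CE fluorescence. Gain/loss of signal fit against DMSO.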
# [9] = ATG_E_Box_CIS: Attagene CIS-FACTORIAL HepG2 Assay for human Enhancer Box (E-box) (AID 2282936); settings: HepG2 E-box cis-reporter transcription, actives raise or lower the signal
# Summary of the method: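 Transiently transfected HepG2, endogenous TF-driven reporters, 24 h dosing. Readout: RT-PCR plus capillary electrophoresis of fluorescent reporter fragments. Gain or loss of signal fitted bidirectionally against DMSO baseline.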
# [10] = ATG_M_61_CIS: Attagene CIS-FACTORIAL HepG2 Assay for M61 Transcription Factor (Internal Marker) (AID 2282937); settings: HepG2 Attagene CIS-FACTORIAL M61 internal marker reporter; actives raise or lower the signal
# Summary of the method: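 Background-control endpoint: HepG2 cells with cis-regulated reporter constructs, 24 h exposure, reporter mRNA detected via fluorescent primer extension and capillary electrophoresis; values from bidirectional fitting with DMSO baseline.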
SMILES,outcome [1],outcome [2],outcome [3],outcome [4],outcome [5],outcome [6],outcome [7],outcome [8],outcome [9],outcome [10],AC50 [3],AC50 [2],AC50 [5],AC50 [9],AC50 [4],AC50 [1],AC50 [7],AC50 [6]
C1CN2CCN1CC2,inactive,inactive,inactive,inactive,inactive,inactive,inactive,inactive,inactive,inactive,,,,,,,,
C=CC(Cl)CCl (centres undefined),inactive,inactive,inactive,inactive,inactive,inactive,inactive,inactive,inactive,inactive,,,,,,,,
Cc1cccc(N=Nc2ccc(N(C)C)cc2)c1,inactive,inactive,,inactive,inactive,inactive,inactive,inactive,inactive,inactive,8.37 µM (active),,,,,,,
O=NN1CCCCCC1,inactive,inactive,inactive,inactive,inactive,inactive,inactive,inactive,inactive,inactive,,,,,,,,
C=CCOC(F)(C(F)(F)F)C(F)(F)F,inactive,inactive,inactive,inactive,inactive,inactive,inactive,inactive,inactive,inactive,,,,,,,,
C=C(C)C(=O)OCCCCOC(=O)C(=C)C,inactive,inactive,inactive,inactive,inactive,inactive,inactive,inactive,inactive,inactive,,,,,,,,
O=C1C=CC(=O)c2ccccc21,inactive,inactive,,inactive,inactive,inactive,inactive,inactive,inactive,inactive,0.652 µM (active),,,,,,,
Nc1cccnc1,inactive,inactive,inactive,inactive,inactive,inactive,inactive,inactive,inactive,inactive,,,,,,,,
Cc1cccc(C)c1NC(=O)CN1CCCC1=O,inactive,inactive,inactive,inactive,inactive,inactive,inactive,inactive,inactive,inactive,,,,,,,,
COc1ccc([N+](=O)[O-])cc1O,inactive,inactive,inactive,inactive,inactive,inactive,inactive,inactive,inactive,inactive,,,,,,,,
CC(C)(C)c1ccc(CCOc2ncnc3ccccc23)cc1,inactive,inactive,inactive,inactive,inactive,inactive,inactive,inactive,inactive,inactive,,,,,,,,
Cc1cc(Cl)ccc1O,inactive,inactive,inactive,inactive,inactive,inactive,inactive,inactive,inactive,inactive,,,,,,,,
O=[N+]([O-])c1ccc(Cl)c([N+](=O)[O-])c1,inactive,,inactive,inactive,,inactive,inactive,inactive,,inactive,,5.36 µM (active),6.06 µM (active),6.14 µM (active),,,,
CC(C)(COCC1CO1)COCC1CO1 (centres undefined),inactive,inactive,inactive,inactive,inactive,inactive,inactive,inactive,inactive,inactive,,,,,,,,
Cc1cccc(OP(=O)(Oc2cccc(C)c2)Oc2cccc(C)c2)c1,inactive,inactive,inactive,inactive,inactive,inactive,inactive,inactive,inactive,inactive,,,,,,,,
CC(c1ccccc1)(c1ccc(O)cc1)c1ccc(O)cc1,inactive,,inactive,,inactive,inactive,inactive,inactive,,inactive,,11.1 µM (active),,16.9 µM (active),7.98 µM (active),,,
CCCCS(=O)(=O)Cl,inactive,inactive,inactive,inactive,inactive,inactive,inactive,inactive,inactive,inactive,,,,,,,,
O=C(Cl)OCCOCCOC(=O)Cl,inactive,inactive,inactive,inactive,inactive,inactive,inactive,inactive,inactive,inactive,,,,,,,,
Nc1ccc(N)cc1,inactive,inactive,,,inactive,inactive,inactive,inactive,inactive,inactive,,44.6 µM (active),,,,24.3 µM (active),37.5 µM (active),
CCOCn1c(-c2ccc(Cl)cc2)c(C#N)c(Br)c1C(F)(F)F,inactive,,,inactive,,,,inactive,inactive,inactive,170 µM (active),8.63 µM (active),3.76 µM (active),,,,0.518 µM (active),1.1 µM (active)
O=C1C[C@@H]2OCC=C3CN4CC[C@]56c7ccccc7N1[C@H]5[C@H]2[C@H]3C[C@H]46,inactive,inactive,inactive,inactive,inactive,inactive,inactive,inactive,inactive,inactive,,,,,,,,
c1cc[c]([Sb]([c]2ccccc2)[c]2ccccc2)cc1,,,inactive,,inactive,inactive,inactive,inactive,inactive,inactive,,9.64 µM (active),,,68.5 µM (active),64.8 µM (active),,
CN(C1CCCCC1)C1CCCCC1,inactive,inactive,inactive,inactive,inactive,inactive,inactive,inactive,inactive,inactive,,,,,,,,
CC(C)(C#N)N=NC(C)(C)C#N,inactive,inactive,inactive,inactive,inactive,inactive,inactive,inactive,inactive,inactive,,,,,,,,

SMILES,outcome [1],outcome [2],outcome [3],outcome [4],outcome [5],outcome [6],outcome [7],outcome [8],outcome [9],outcome [10],AC50 [3],AC50 [2],AC50 [5],AC50 [9],AC50 [4],AC50 [1],AC50 [7],AC50 [6]
[F][Sn]([c]1ccccc1)([c]1ccccc1)[c]1ccccc1,,,,inactive,,inactive,inactive,inactive,,inactive,0.329 µM (active),0.528 µM (active),1.84 µM (active),0.593 µM (active),,0.334 µM (active),,
C=CC(F)(C(F)(F)F)C(F)(F)C(F)(F)F (centres undefined),inactive,inactive,inactive,inactive,inactive,inactive,inactive,inactive,inactive,inactive,,,,,,,,
CC(C)=CC1C(C(=O)OCc2cccc(Oc3ccccc3)c2)C1(C)C (centres undefined),inactive,,inactive,inactive,inactive,inactive,inactive,inactive,inactive,inactive,,22.3 µM (active),,,,,,
C=CC(=O)OCC(COC(=O)C=C)(COC(=O)C=C)COC(=O)C=C,,,inactive,,,inactive,inactive,inactive,,inactive,,3.12 µM (active),33.4 µM (active),7.14 µM (active),33.4 µM (active),8.92 µM (active),,
Cc1cc(C(C)(C)c2ccc(O)c(C)c2)ccc1O,,,,,inactive,inactive,,inactive,inactive,inactive,89 µM (active),12.1 µM (active),,,83.9 µM (active),89.3 µM (active),21.5 µM (active),
C=CCOC(N)=O,inactive,inactive,inactive,inactive,inactive,inactive,inactive,inactive,inactive,inactive,,,,,,,,
CC(=O)C(F)(F)C(F)(F)F,inactive,inactive,inactive,inactive,inactive,inactive,inactive,inactive,inactive,inactive,,,,,,,,
CCCCOC(C)=O,inactive,inactive,inactive,inactive,inactive,inactive,inactive,inactive,inactive,inactive,,,,,,,,
O=C(CBr)c1ccc(O)cc1,inactive,inactive,inactive,inactive,inactive,inactive,inactive,inactive,inactive,inactive,,,,,,,,
Oc1ccc(Cc2ccc(O)cc2)cc1,,inactive,inactive,inactive,inactive,inactive,inactive,inactive,inactive,inactive,,,,,,77.1 µM (active),,
O=NN1CCCCCCC1,inactive,inactive,inactive,inactive,inactive,inactive,inactive,inactive,inactive,inactive,,,,,,,,
C=C(C)C(=O)OCC(CC)CCCC (centres undefined),inactive,inactive,inactive,inactive,inactive,inactive,inactive,inactive,inactive,inactive,,,,,,,,
C[As+](C)(C)CC(=O)[O-],inactive,inactive,inactive,inactive,inactive,inactive,inactive,inactive,inactive,inactive,,,,,,,,
CCCCCCCCCCCCOS(=O)(=O)O,inactive,inactive,,inactive,inactive,inactive,,inactive,inactive,inactive,,49.3 µM (active),,,,,,
CCC(C)(C#N)N=NC(C)(C#N)CC (centres undefined),inactive,inactive,inactive,inactive,inactive,inactive,inactive,inactive,inactive,inactive,,,,,,,,
CC(c1ccc(O)cc1)c1ccc(O)cc1,inactive,inactive,inactive,inactive,inactive,inactive,inactive,inactive,inactive,inactive,,,,,,,,
[Cl][Sn]([c]1ccccc1)([c]1ccccc1)[c]1ccccc1,inactive,,,inactive,,inactive,,inactive,,inactive,1.09 µM (active),0.67 µM (active),0.503 µM (active),0.252 µM (active),,,0.227 µM (active),
CCOC(=O)c1ccccc1S(=O)(=O)NC(=O)Nc1nc(Cl)cc(OC)n1,inactive,inactive,inactive,inactive,inactive,inactive,inactive,inactive,inactive,inactive,,,,,,,,
N#Cc1ccncc1,inactive,inactive,inactive,inactive,inactive,inactive,inactive,inactive,inactive,inactive,,,,,,,,
CCCCC(CC)C(=O)Cl (centres undefined),inactive,inactive,inactive,inactive,inactive,inactive,inactive,inactive,,inactive,,,,,,,,
O=C/C(Cl)=C(/Cl)C(=O)O,,,inactive,inactive,,inactive,inactive,inactive,,inactive,,70.7 µM (active),61.5 µM (active),100 µM (active),,94.3 µM (active),,
O=c1[nH]c2ccccc2n1C1CCN(CCCC(c2ccc(F)cc2)c2ccc(F)cc2)CC1,,,inactive,inactive,inactive,inactive,,inactive,inactive,inactive,,5.83 µM (active),,,,3.71 µM (active),5.87 µM (active),
O=C(NC(=O)c1c(F)cccc1F)Nc1cc(Cl)c(Oc2ncc(C(F)(F)F)cc2Cl)c(Cl)c1,inactive,,inactive,inactive,inactive,inactive,inactive,inactive,inactive,inactive,,4.57 µM (active),,,,,,
